Results published in PubChem BioAssay.
Inconclusive results are not listed. Calls of active or inactive are those of the source.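 Rule for the calls, unless noted: active = viability increase at or above a cutoff of the median across tested compounds plus 3 SD (cut at about 8.5% in these data, passing the limit was not always enough); inconclusive = some gains above the cutoff, reason not given; inactive = the rest.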

Test: doxorubicin toxicity protection in MRP-1 cells – H69AR cells, CellTiter-Glo, duplicate, MRP-1 activator project, pilot screen (AID 807);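 note: compound pretreatment 18-22 h then 72 h combined with doxorubicin; 0% = doxorubicin alone and 100% = vehicle without doxorubicin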
Details: H69AR viability with doxorubicin, CellTiter-Glo luminescence; at 10 µM; hits give high values

Row | Structure (SMILES) | viability increase
1 | CC(=O)Nc1ccc(S(=O)(=O)NCc2ccc3c(c2)cc(C)n3C)cc1 | 0.21% (inactive)
2 | CCOc1ccc(N(CC(=O)Nc2ccccc2)S(C)(=O)=O)cc1 | -1.68% (inactive)
3 | O=C1NCC2=C1C(c1ccc(Br)cc1)Nc1ccccc1N2 (stereo not given) | 0.99% (inactive)
4 | COc1ccccc1C(=O)NC(CCSC)C(=O)NCC(c1ccco1)N(C)C (stereo not given) | -2.48% (inactive)
5 | COC(=O)c1ccc(-c2nc(-c3ccc(Br)o3)no2)cc1 | 3.93% (inactive)
6 | CCOc1ccc(C2CC(c3ccc(OC)cc3)n3ncnc3N2)cc1 (stereo not given) | 0.61% (inactive)
7 | O=C(NCC(c1ccc(F)cc1)N1CCOCC1)c1ccc(Br)o1 (stereo not given) | -1.97% (inactive)
8 | Cc1noc(C)c1S(=O)(=O)N(CC(=O)N1CCCC1)c1ccc(C(C)C)cc1 | -5.13% (inactive)
9 | O=C(CSc1nc2c(c(=O)n1-c1ccc(Cl)cc1)SCC2)Nc1nccs1 | -2.93% (inactive)
10 | CCOc1ccc(C2CC(c3ccc(CC)cc3)n3nc(N)nc3N2)cc1 (stereo not given) | 2.68% (inactive)
11 | COC(=O)CSc1nc(C)cc(Oc2ccccc2)n1 | -1.76% (inactive)
12 | CCCN(CCC)C(=O)CCS(=O)(=O)c1cccc2nsnc12 | -1.95% (inactive)
13 | O=C(NC1CCCC1)C1c2ccccc2C(=O)N1CCCN1CCOCC1 (stereo not given) | -1.72% (inactive)
14 | CCCCCOC(=O)NCC(O)c1ccccc1 (stereo not given) | -1.52% (inactive)
15 | Cc1cc(C)c2c(=O)n(CC(=O)N3CCC(N4CCCCC4)CC3)sc2n1 | -7.14% (inactive)
16 | Cn1c(=O)c2cc(NCc3ccccc3)nnc2n(C)c1=O | -2.1% (inactive)
17 | COC(=O)C1=CNC=C(C(=O)OC)C1c1ccc(C(=O)OC)cc1 | -3.35% (inactive)
18 | CC(O)c1cccc(NC(=O)CCC(=O)O)c1 (stereo not given) | -2.35% (inactive)
19 | CCSc1nnc(NC(=O)c2cc3c(s2)CCCC3)s1 | -1.67% (inactive)
20 | CC(CCc1ccco1)NC(=O)c1cc2c(-c3ccccc3F)nn(C)c2s1 (stereo not given) | 1.04% (inactive)

Row | Structure (SMILES) | viability increase
21 | COc1ccc(CNC(=O)c2ccc3c(c2)N(C)C(=O)CS3=O)cc1 (stereo not given) | 1.48% (inactive)
22 | Cc1ccc(OCCN2CCCCCC2)c(C)c1 | -3.81% (inactive)
23 | C(=N\c1nccs1)/c1cccnc1 | -0.86% (inactive)
24 | Cc1ccc(S(=O)(=O)CCc2nc3ccccc3n2CCC#N)cc1 | -7.34% (inactive)
25 | CCOC(=O)CC1C(=O)NCCN1Cc1cccc(OC)c1 (stereo not given) | 0.71% (inactive)
26 | COc1ccc(-c2cc(C(F)(F)F)n3nc(C)cc3n2)cc1 | 0.18% (inactive)
27 | Cn1c(=O)[nH]c(=O)c2c1nc(N1CCCCC1)n2CCSc1nc2ccccc2o1 | -3.7% (inactive)
28 | O=C(CN1C(=O)c2ccccc2S1(=O)=O)NC1CCCCCC1 | -1.02% (inactive)
29 | CC(C)n1c(=O)[nH]c2ccccc21 | -4.28% (inactive)
30 | O=C(O)C1C2C=CC3(CN(C/C=C/c4ccccc4)C(=O)C13)O2 (stereo not given) | -2.86% (inactive)
31 | CCCn1nc2ccccc2c1P(=N)(N1CCOCC1)N1CCOCC1 | -2% (inactive)
32 | CCOc1ccc(C2N(c3ccc(F)cc3)C(=O)C3CCCN32)cc1 (stereo not given) | -0.91% (inactive)
33 | COc1ccc(-n2c(C)nc3c(cnn3-c3ccc(C)c(C)c3)c2=O)cc1 | 2.3% (inactive)
34 | CCSCCOC(=O)C1=C(C)NC(=O)NC1c1cccc(OC)c1OC (stereo not given) | -1.39% (inactive)
35 | CCOc1ccc(NC(=O)CSc2nc3c(c(=O)n2-c2ccccc2OC)SCC3)cc1 | -2.57% (inactive)
36 | CCOc1ccccc1N1C(=O)c2cccnc2C1=O | -1.2% (inactive)
37 | CCOc1ccc(-n2c(SCC(=O)NCc3ccco3)nc3c(c2=O)SCC3)cc1 | -3.31% (inactive)
38 | Cc1ccc(-c2nnc3n2N=C(c2ccccc2)CS3)cc1 | -0.74% (inactive)
39 | Cc1cc(N2CCCC2)n2nc(C)nc2n1 | -0.52% (inactive)
40 | CS(=O)(=O)c1ccc(N)cc1 | -2.37% (inactive)

Test: viability of HCT116 without oncogenic beta-catenin – human colon tumor cells, pilot screen (AID 823;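 active = cell viability at or below a set limit in both duplicate runs, the limit being the all-compound median minus 4 SD, cut at about 23% in these data, passing the limit was not always enough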;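 note: 0% = wells killed by 20 µM Hyamine and 100% = untreated DMSO cell wells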)
Details: HCT116 beta-catenin knockout viability, CellTiter-Glo, 60 h; at 10 µM; hits give low values

Row | Structure (SMILES) | viability
41 | CC(=O)Nc1ccc(S(=O)(=O)NCc2ccc3c(c2)cc(C)n3C)cc1 | 101% (inactive)
42 | CCOc1ccc(N(CC(=O)Nc2ccccc2)S(C)(=O)=O)cc1 | 102% (inactive)
43 | O=C1NCC2=C1C(c1ccc(Br)cc1)Nc1ccccc1N2 (stereo not given) | 106% (inactive)
44 | COc1ccccc1C(=O)NC(CCSC)C(=O)NCC(c1ccco1)N(C)C (stereo not given) | 87.2% (inactive)
45 | COC(=O)c1ccc(-c2nc(-c3ccc(Br)o3)no2)cc1 | 103% (inactive)
46 | CCOc1ccc(C2CC(c3ccc(OC)cc3)n3ncnc3N2)cc1 (stereo not given) | 104% (inactive)
47 | O=C(NCC(c1ccc(F)cc1)N1CCOCC1)c1ccc(Br)o1 (stereo not given) | 86.3% (inactive)
48 | Cc1noc(C)c1S(=O)(=O)N(CC(=O)N1CCCC1)c1ccc(C(C)C)cc1 | 83.6% (inactive)
49 | O=C(CSc1nc2c(c(=O)n1-c1ccc(Cl)cc1)SCC2)Nc1nccs1 | 82.5% (inactive)
50 | CCOc1ccc(C2CC(c3ccc(CC)cc3)n3nc(N)nc3N2)cc1 (stereo not given) | 91.5% (inactive)
51 | COC(=O)CSc1nc(C)cc(Oc2ccccc2)n1 | 104% (inactive)
52 | CCCN(CCC)C(=O)CCS(=O)(=O)c1cccc2nsnc12 | 96.3% (inactive)
53 | O=C(NC1CCCC1)C1c2ccccc2C(=O)N1CCCN1CCOCC1 (stereo not given) | 97.2% (inactive)
54 | CCCCCOC(=O)NCC(O)c1ccccc1 (stereo not given) | 101% (inactive)
55 | Cc1cc(C)c2c(=O)n(CC(=O)N3CCC(N4CCCCC4)CC3)sc2n1 | 2.7% (active)
56 | Cn1c(=O)c2cc(NCc3ccccc3)nnc2n(C)c1=O | 67.5% (inactive)
57 | COC(=O)C1=CNC=C(C(=O)OC)C1c1ccc(C(=O)OC)cc1 | 93.5% (inactive)
58 | CC(O)c1cccc(NC(=O)CCC(=O)O)c1 (stereo not given) | 98.9% (inactive)
59 | CCSc1nnc(NC(=O)c2cc3c(s2)CCCC3)s1 | 54.3% (inactive)
60 | CC(CCc1ccco1)NC(=O)c1cc2c(-c3ccccc3F)nn(C)c2s1 (stereo not given) | 83.3% (inactive)

Row | Structure (SMILES) | viability
61 | COc1ccc(CNC(=O)c2ccc3c(c2)N(C)C(=O)CS3=O)cc1 (stereo not given) | 103% (inactive)
62 | Cc1ccc(OCCN2CCCCCC2)c(C)c1 | 71.1% (inactive)
63 | C(=N\c1nccs1)/c1cccnc1 | 108% (inactive)
64 | Cc1ccc(S(=O)(=O)CCc2nc3ccccc3n2CCC#N)cc1 | 23.5% (active)
65 | CCOC(=O)CC1C(=O)NCCN1Cc1cccc(OC)c1 (stereo not given) | 100% (inactive)
66 | COc1ccc(-c2cc(C(F)(F)F)n3nc(C)cc3n2)cc1 | 96.2% (inactive)
67 | Cn1c(=O)[nH]c(=O)c2c1nc(N1CCCCC1)n2CCSc1nc2ccccc2o1 | 90.7% (inactive)
68 | O=C(CN1C(=O)c2ccccc2S1(=O)=O)NC1CCCCCC1 | 102% (inactive)
69 | CC(C)n1c(=O)[nH]c2ccccc21 | 89% (inactive)
70 | O=C(O)C1C2C=CC3(CN(C/C=C/c4ccccc4)C(=O)C13)O2 (stereo not given) | 94% (inactive)
71 | CCCn1nc2ccccc2c1P(=N)(N1CCOCC1)N1CCOCC1 | 96% (inactive)
72 | CCOc1ccc(C2N(c3ccc(F)cc3)C(=O)C3CCCN32)cc1 (stereo not given) | 94.3% (inactive)
73 | COc1ccc(-n2c(C)nc3c(cnn3-c3ccc(C)c(C)c3)c2=O)cc1 | 86% (inactive)
74 | CCSCCOC(=O)C1=C(C)NC(=O)NC1c1cccc(OC)c1OC (stereo not given) | 96.8% (inactive)
75 | CCOc1ccc(NC(=O)CSc2nc3c(c(=O)n2-c2ccccc2OC)SCC3)cc1 | 94.3% (inactive)
76 | CCOc1ccccc1N1C(=O)c2cccnc2C1=O | 102% (inactive)
77 | CCOc1ccc(-n2c(SCC(=O)NCc3ccco3)nc3c(c2=O)SCC3)cc1 | 95.2% (inactive)
78 | Cc1ccc(-c2nnc3n2N=C(c2ccccc2)CS3)cc1 | 97.7% (inactive)
79 | Cc1cc(N2CCCC2)n2nc(C)nc2n1 | 102% (inactive)
80 | CS(=O)(=O)c1ccc(N)cc1 | 103% (inactive)
